PABP FP inh – PABP-poly(A) binding inhibition; P11940; PABP-poly(A) RNA binding, fluorescence polarization; inhibition, % at 35 µM; 290,000 tested, 1% active;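 further: calls also rest on retests at 20 µM and on dose response follow-up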
CRFR2-BP antag – blocks CRF-induced signaling of the CRF-BP/CRF-R2 complex; HEK293 CRF-R2/CRF-BP, CRF-induced calcium fluorescence; inhibition, % at 11.8 µM; 350,000 tested, 0.59% active; AID 588475;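 active means inhibition of the ligand-induced calcium signal above about 50% at the single tested concentration, limit read from the data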
PABP1 MLLE inh – blocks PAM2 peptide binding to the PABP1 MLLE domain. P11940. GST-MLLE / FITC-PAM2 fluorescence polarization. inhibition, % at 20 µM. 360,000 tested, 0.36% active. AID 588489; in the data active means inhibition above about 35%, passing the limit was not always enough;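 further: plate controls were DMSO wells with GST-MLLE for no effect and wells lacking GST-MLLE protein for full effect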
eIF4H FP inh – inhibitors of RNA binding by human eIF4H; Q15056; eIF4H fluorescence polarization binding assay; inhibition, % at 35 µM; 290,000 tested, 0.94% active;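 further: calls also rest on retests at 20 µM and on dose response follow-up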
PHOSPHO1 inh – inhibitors of human PHOSPHO1 phosphatase. inhibition, % at 13.3 µM. recombinant PHOSPHO1, absorbance phosphatase assay. 290,000 tested, 1.1% active. Q8TCT1; in the data active means inhibition above about 60%
Target sequence (Q8TCT1 whole entry, looked up): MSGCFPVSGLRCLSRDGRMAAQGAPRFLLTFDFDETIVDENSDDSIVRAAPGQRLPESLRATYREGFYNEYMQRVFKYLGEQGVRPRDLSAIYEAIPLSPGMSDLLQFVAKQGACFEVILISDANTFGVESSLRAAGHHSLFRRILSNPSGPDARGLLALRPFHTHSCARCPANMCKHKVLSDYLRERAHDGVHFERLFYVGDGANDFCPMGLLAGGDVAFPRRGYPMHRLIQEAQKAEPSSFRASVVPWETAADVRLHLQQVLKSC
Active calls of the source: *; ? = inconclusive; · = not tested or not shown; + = active, no number. A selection: hits, their analogues and other compounds. The true share with any hit is near 2.6%. Unless noted, how the calls were made is not given here.

SMILES	PABP FP inh	CRFR2-BP antag	PABP1 MLLE inh	eIF4H FP inh	PHOSPHO1 inh
Cc1nc(Sc2ccccc2)c(C#N)cc1-c1ccccc1	-2	53*	-15	4	48
COC(=O)CSc1nnc(CSc2nc(C)cc(C)n2)n1Cc1ccco1	0	2	-20	0	10
CN(C)N1C(=O)/C(=C/c2ccco2)SC1=Nc1ccccc1	·	13	11	·	·
CCCC(=O)Nc1nnc(Sc2ccc(N(C)C)cc2)s1	5	69*	-2	-4	-14
O=C(CSc1nnc2c(n1)[nH]c1ccccc12)NCc1ccco1	-14	13	43*	26	-72
Fc1ccc(-c2nc3ccc(Br)cn3c2Cc2ccsc2)cc1	·	·	10	·	·
Cc1cc(=O)oc2cc(OCc3ccc(C(=O)OCC(=O)NC4CCS(=O)(=O)C4)cc3)ccc12 (centres undefined)	55*	3	1	99*	3
Cc1c(NC(=O)C(C)OC(=O)/C=C/c2ccco2)c(=O)n(-c2ccccc2)n1C (centres undefined)	2.8*	-3	0	78*	-54
COC(=O)c1ccc(COc2ccc(/C=N/Nc3cccc(C(=O)O)c3)cc2)cc1	54*	7	6	75*	68*
O=C(CSc1n[nH]c(-c2ccncc2)n1)c1ccccc1	-7	-2	-3	-11	33
CCN1CC2=C(OC(N)=C(C#N)C2c2cccs2)/C(=C\c2cccs2)C1 (centres undefined)	104*	-11	-52	98*	11
O=C1NC(=Nc2ccc3ccccc3c2)S/C1=C/c1ccco1	-6	10	-78	80*	-94
CC(C)NC(=O)c1ccc2sc([C@@H]3O[C@H](CO)[C@H](O)[C@H](O)[C@H]3O)nc2c1	·	·	19	·	·
O=C(NC(=S)N1CCCCC1)C12CC3CC(CC(C3)C1)C2	-6	2	-18	-7	84*
COc1ccc(C(C)NC(=O)c2ccccc2Br)cc1OC (centres undefined)	12	-6	-8	-2	23
COc1ccc(S(=O)(=O)NC(=O)C2(C)CCN2C(=O)c2c(C)noc2C)cc1 (centres undefined)	·	·	6	·	·
CCOc1ccc(-c2[nH]ncc2-c2ccc(OC)c(OC)c2)c(O)c1	-5	5	-6	-8	3
COc1ccc(CNC(=O)C(C)NCc2ccc(S(N)(=O)=O)cc2)cc1 (centres undefined)	2	-8	-13	-7	6
C[C@H]1CN([C@@H](C)CO)C(=O)CCCn2nncc2CO[C@H]1CN(C)S(=O)(=O)c1ccc2ccccc2c1	·	-6	-1	·	·
COc1ccc(NC(=O)C2CCC(C)(C(=O)O)C2(C)C)cc1 (centres undefined)	4	2	-5	8	-41
CCC(C)NC(=O)C1c2ccccc2C(=O)N(c2ccc(OC)cc2)C1c1ccc(OC)cc1 (centres undefined)	-2	-8	4	-13	14
CCCCCCNC(=O)O[C@H]1C[C@H](C(=O)OC)[C@H](C(=O)OC)C2CN(S(=O)(=O)c3ccc(C)cc3)C[C@@]21O (some centres undefined)	·	34	-1	·	·
COc1cccc(-c2nc(=S)c3c(o2)CCCC3)c1	-9	1	45*	-2	61*
O=C(Cn1cc([N+](=O)[O-])cn1)N1CCN(c2ccccc2)CC1	-4	1	12	1	24
C/C(=N\NC(=O)CNc1cccc(Cl)c1C)C1CC1	0	-82	-7	-1	29
SMILES	PABP FP inh	CRFR2-BP antag	PABP1 MLLE inh	eIF4H FP inh	PHOSPHO1 inh
CC1(c2ccccc2)NC(=O)N(CC(=O)N(c2ccccc2)C2CCS(=O)(=O)C2)C1=O (centres undefined)	·	1	-41	·	·
O=C(O)C1OC1(c1ccccc1Cl)c1ccccc1Cl (centres undefined)	·	69*	11	·	·
CCOC(=O)c1c(N)sc(N)c1C(=O)OCC	34	-26	18	0	-3
COc1cccc(OC)c1C(=O)NC(=S)Nc1cc(-c2nc3ccccc3[nH]2)ccc1Cl	90	2	16	+	16
COc1ccccc1-c1cc(C(=O)NC(C)c2ccccc2)no1 (centres undefined)	9	20	-21	13	11
CCCNC(=O)C1(C)CCN1C(=O)c1ccc(C(C)(C)C)cc1 (centres undefined)	·	·	-8	·	·
Cc1cccc(-c2nnc(SCc3nc4ccccc4[nH]3)n2Cc2ccco2)c1	-3	-37	-106	-3	83*
O=C1/C(=C/c2ccco2)N=C(N2CCCCC2)N1c1ccccc1	+	-25	-5	88*	14
C=CCn1c(-c2cccc([N+](=O)[O-])c2)n[nH]c1=S	4	14	-37	4	0
CCOc1ccc(CCNC(=O)C2CCCN(c3ncnc4c3nc3n4CCCCC3)C2)cc1 (centres undefined)	-2	115*	3	-10	43
CCOC(=O)c1c(C)[nH]c(C(=O)CN(C)CC(=O)Nc2ccccc2C(F)(F)F)c1C	·	0	3	·	·
Fc1ccc(-[n+]2nc(Nc3ccccc3)sc2-c2cccc(Cl)c2Cl)cc1	17	-9	50*	-8	-13
O=[N+]([O-])c1ccc(N/N=C\c2ccccc2OCc2ccccc2)cc1	74*	-43	-113	23*	-6
CC(=O)c1c(C)[nH]c(C(=O)CSc2nnc(-c3cccs3)n2Cc2ccccc2)c1C	-16	0	-114	-4	42
Cn1ccnc1SCC(=O)c1ccc(Br)cc1	-1	25	-59	-3	61*
S=c1[nH]nc(-c2ccc(Cl)cc2Cl)n1Cc1ccccc1	43	-25	-14	-4	60*
NC(=O)SCC(=O)Nc1ccc(Cl)c(Cl)c1	0	-32	41*	6	32
Cc1ccc(/C([O-])=C(/C(=S)NCc2ccco2)[n+]2ccccc2)cc1	84*	·	·	76*	100*
Cc1ccc(Cl)cc1N1CCN(C(=O)Cc2cn(C)c3ccccc23)CC1	-8	8	6	1	8
Cn1c(SCC(=O)N2CCOCC2)nnc1-c1cccc(NC(=O)c2ccccc2)c1	·	-3	-111	·	92*
Cc1[nH]n(-c2ccccc2)c(=O)c1C(c1ccc(C(=O)O)cc1)c1c(C)[nH]n(-c2ccccc2)c1=O	4	7	45*	-3	19
CCOc1ccc(C2=Cc3cc(OC)c(OC)cc3C(=C(Cl)Cl)O2)cc1	0	·	·	-4	67*
N#Cc1nc(Nc2cccc(Cl)c2)c2ncn(C3CCCC3)c2n1	·	97*	-22	·	·
CC1(C(=O)Nc2cnc3ccccc3c2)CCN1C(=O)C/C=C/c1ccccc1 (centres undefined)	·	·	-3	·	·
O=C(Nc1ccncc1)c1cc(C2CCCCN2C(=O)CCc2ccccc2)on1 (centres undefined)	·	·	1	·	·
SMILES	PABP FP inh	CRFR2-BP antag	PABP1 MLLE inh	eIF4H FP inh	PHOSPHO1 inh
FC(F)(F)c1nnc2sc(-c3ccncc3)nn12	4	-1	2	-1	-6
C=CCn1c(COc2ccc(CC)cc2)nnc1SC/C(O)=C(\C#N)c1nc2ccccc2[nH]1	54*	-39	-91	66*	21
S=C(NCC1CCCO1)NC1CC1 (centres undefined)	6	-4	-10	-7	53
CCC(=O)N1CCC1(C)C(=O)Nc1cc(-c2ccccc2)nn1C (centres undefined)	·	·	3	·	·
CCN1C(=O)/C(=C\C=C\c2ccccc2[N+](=O)[O-])SC1=S	-8	69*	3	-3	2
S=C(NCCc1ccccc1)NCCc1ccccc1	0	3	-46	-2	-17
CCC(=O)Nc1nc2ccccc2n1CCN1CCOCC1	-8	-12	-8	6	5

Source: PubChem
